# ELG1 repair inh: ELG1-dependent DNA repair inhibition | Potency, µM (series often up to 46.1 µM), for the others: at the top dose activity change, negative = inhibition, most hits filed as inhibitors | AID 504467 | actives 2.3% (n = 330,000) | HEK293T ELG1-luciferase reporter, luminescence, 16 h; DNA damage induced by 5-fluorouridine; also: potency is read from the fitted curve at half-maximal effect; nearly all actives have a fitted effect of over 55% in size
#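 Luminescence from the luciferase reporter, measured 30 min after ONE-Glo reagent at room temperature, was the read-out. Beforehand, 2,000 cells per well were exposed for 16 hr at 37 °C to 5-fluorouridine together with compound or vehicle.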
# DT40 TDP1 no CPT: qHTS for Inhibitors of human tyrosyl-DNA phosphodiesterase 1 (TDP1): qHTS in cells in absence of CPT; DT40 Tdp1-/- hTDP1 cells, no CPT, ATP luminescence, 48 h; Potency, µM (top dose mostly 46.2 µM), inactives show at the top dose activity change, negative = growth inhibition, usual class: inhibitors; actives 15% (n = 420,000); also: potency is read from the fitted curve at half-maximal effect; nearly all actives have a fitted effect of over 55% in size
#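 No-CPT arm: Tdp1-/-;hTDP1 DT40 cells (400/well) plus compounds, incubated ≥48 hr at 37 °C. Readout CellTiter-Glo luminescence.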
# IL-1B inflam inh: blocks inflammasome-driven IL-1 beta release. THP-1 LPS/ATP IL-1B secretion, AlphaLISA, 16 h; hits give low values. activity change, % at 57.5 µM. actives 4.7% (n = 360,000). AID 743279; in the data active = activity change below about -50%; inconclusive = mostly about -30% to -49%
#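 Secreted IL-1B measured by AlphaLISA bead assay after 16 h compound exposure of THP-1 cells; compounds (final up to 57.5 uM) added 1 h before LPS (250 ng/mL) and ATP (1.25 mM) stimulation; lower signal means less secretion.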
# TDP1 cell CPT: growth inhibition of DT40 Tdp1-/-;hTDP1 cells with camptothecin (screen for TDP1 inhibitors) | chicken DT40 Tdp1-/-;hTDP1 cells + 20 nM CPT, ATP luminescence, 48 h | AID 686979 | actives 12% (n = 420,000) | Potency, µM (titrated, usually from 46.2 µM), for the others: at the top dose activity change, negative = growth inhibition, hits mostly inhibitors; also: potency is read from the fitted curve at half-maximal effect; nearly all actives have a fitted effect of over 55% in size
#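 Chicken DT40 Tdp1-/- cells stably complemented with human TDP1 were seeded at 400 cells/well in medium containing 20 nM camptothecin, exposed to pin-transferred compounds, and grown at 37 °C for at least 48 hr. Viability was read as ATP luminescence.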
# HT1080NT lethal: kills 2HG-producing HT-1080-NT fibrosarcoma cells. HT-1080-NT fibrosarcoma viability, CellTiter-Glo ATP luminescence, 48 h. Potency, µM (highest dose often 46.1 µM), inactives show top-dose activity, negative = less viability, usual class: cytotoxic. actives 1.6% (n = 360,000). AID 686970;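 also: NT is the 2HG producing partner of a matched IDH1 knockdown line; potency is read from the fitted curve at half-maximal effect; 0% = DMSO-treated cells and -100% = media-only wells without cells; nearly all actives have a fitted effect of over 55% in size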
#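 Viability of the 2HG-overproducing fibrosarcoma line after 48 hours of compound exposure at 37 degrees C was determined by luminescence with CellTiter-Glo, and concentration-effect curves were then fitted and categorized.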
# HT1080 IDH1KD tx: kills HT-1080 cells with IDH1 knockdown. Potency, µM (doses to about 46.1 µM), for inactives: at the highest dose activity, negative = toxicity, actives largely listed as cytotoxic. AID 686971. HT-1080 IDH1 knockdown viability, ATP luminescence, 48 h. actives 2% (n = 360,000);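 also: potency is read from the fitted curve at half-maximal effect; 0% = DMSO wells and -100% = cell-free medium wells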
#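 Knockdown cells (IDH1KD HT-1080) received compounds 2 h after plating at 750 cells/well and were kept 48 h at 37 °C in 5% FBS RPMI. A CellTiter-Glo luminescence read gave % activity for curve fitting.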
# * hit, by the source's call; ? = inconclusive; . = no result given; [ ] = remark or other dose. Shown are actives, neighbours in structure and some others; about 19% of the full set was active somewhere. Unless noted, calls follow the shape of the dose curve; as a rule, active = well fitted curve in the direction sought with a large enough effect; inconclusive = small, poorly fitted or top-dose-only effect, or another doubt; inactive = no such curve, though single readings can be large; an effect the other way counts as inactive or inconclusive. Unless noted, % is scaled to controls: 0 for no effect and ±100 for the full control effect.
SMILES,ELG1 repair inh,DT40 TDP1 no CPT,IL-1B inflam inh,TDP1 cell CPT,HT1080NT lethal,HT1080 IDH1KD tx
COCCn1c(SCC(=O)NC(=O)NC2CCCCC2)nc2ccccc2c1=O,?,15µM*,-5,?,-3%[9.24 µM],-1%
CCc1ccc(-n2c(=O)c3c4c(sc3n(CC(=O)c3ccc(Cl)cc3)c2=O)CCC4)cc1,.,2.6µM*,.,2.6µM*,.,.
COc1ccc(C(=O)c2[nH]c(N)c(C(=O)NCCc3c[nH]c4ccccc34)c2-c2ccc(Cl)cc2)cc1,.,?,?,18µM*,?,?
O=C(NN=Cc1ccc(Cl)cc1Cl)c1ccccc1,.,?,-29,-25%,-11%,-14%
CCc1cccc(NC(=O)Cn2c(C(=O)OC)cc3occc32)c1,.,-14%,.,7%,.,.
Cc1ccc(C(=O)Nc2nnc([C@H]3C[C@H](O)[C@@H](CO)O3)s2)cc1,.,-9%,38,-2%,2%,21%
COc1ccc(COC(=O)C2=C(C)NC(=O)NC2c2ccc(F)cc2)cc1 (stereo unspecified),?,?,-52*,?,-27%,-18%
COc1cccc(C2CC(=O)Nc3cc(OC)c(OC)c(OC)c32)c1OC (stereo unspecified),?,?,10,?,4%,2%
CCCCCCCCN1C(=O)[C@H](CC(=O)N2CCCCC2)C[C@@]2(C(=O)OC)CC(C)(C)CC=C12,.,6.5µM*,8,8.2µM*,?,?
COc1ccc(OCC(=O)NCc2nc(-c3ccccc3)no2)cc1,.,-12%,11,-7%,6%,6%
Cc1ccc(Oc2ccc(OCC(=O)NC(CC(C)C)C(=O)O)cc2)cc1 (stereo unspecified),7%,-2%,44,14%,5%,3%
Cc1ccc(CN(Cc2ccco2)C(=O)c2oc3ccc(C)cc3c2C)cc1,.,15µM*,.,?,.,.
CCOC(=O)COc1c(Br)cc(/C=C2\SC(=O)N(CC(=O)N3CCCC3)C2=O)cc1OC,2%,-23%,-51*,-23%,9%,9%
COc1ccc(OC)c(NC(=O)CSc2c3c(nc4cc(Cl)ccc24)CCCC3)c1,.,23µM*,.,?,.,.
CC1(C)COC2(OC1)C(=O)Nc1ccccc12,-11%,-11%,14,2%,1%,1%
O=C(COc1ccccc1[N+](=O)[O-])Nc1ccc(N2CCN(C(=O)c3cccs3)CC2)cc1,18µM*,6.5µM*,?,4.6µM*,-19%,?
Cc1ccc(C)c(N2CCN(CCCNc3ncnc4onc(-c5ccc(Cl)cc5)c34)CC2)c1,.,16µM*,.,?,.,.
COc1ccc(C2C3(C#N)C(N)=NC(OC)(OC)C23C#N)cc1 (stereo unspecified),?,?,-92*,-14%,-1%,-11%
CCCOc1ccc(OCCNC2CCCC2)cc1,18%,16µM*,-5,-21%,-3%,0%
CC(C)c1[nH]nc2c1C(C1C=CCCC1)C(C#N)=C(N)O2 (stereo unspecified),13%,13µM*,-88*,16µM*,?,?
O=C(O)C1(C(=O)O)CCC2(CCCCC2)CC1,.,-7%,10,-13%,2%,4%
CCOC(=O)N(C)c1c(CC)nc2c(OCc3ccc(F)cc3)cccn12,.,?,-10,?,-7%,6%
CC(C)CCNC(=O)CN(C(=O)CCC(=O)Nc1nccs1)c1ccc2c(c1)OCCO2,?,-27%,-15,?,22%,6%
CC(=O)N1CCCc2cc(S(=O)(=O)Nc3ccc4c(c3)OCO4)ccc21,9%,-27%,-11,-21%,-6%,-7%
COc1ccc(COCCN2CCN(S(=O)(=O)c3ccc(C)cc3)CCC2=O)cc1,-13%,?,-11,21µM*,5%,5%
SMILES,ELG1 repair inh,DT40 TDP1 no CPT,IL-1B inflam inh,TDP1 cell CPT,HT1080NT lethal,HT1080 IDH1KD tx
Cc1cc(Br)cc2c(C(=O)Nc3c(C)n(C)n(-c4ccccc4)c3=O)cc(-c3cccs3)nc12,?,16µM*,38,23µM*,?,-27%
O=C(NCc1ccccc1)c1ccc(NC(=O)C2CCCO2)cc1 (stereo unspecified),10%,10%,-17,-18%,15%,13%
O=C(Cn1c(=O)c2cc(Cl)ccc2n2nncc12)Nc1ccccc1,.,-15%,.,-27%,.,.
O=C(Nc1ccc(OC(F)(F)F)cc1)c1ccc(S(=O)(=O)N2CCOCC2)o1,-17%,16µM*,-51*,?,-11%,-6%
Cc1cccc(/C=C/c2nc3ccccc3c(=O)n2Cc2ccccc2)c1,?,?,-70*,?,?,?
CC1=C(C(=O)OC2CCCCC2)C(c2ccccc2Br)NC(=O)N1 (stereo unspecified),-18%,?,0,?,-4%,-6%
Cc1c(N=C2SC(CC(=O)Nc3ccccc3)C(=O)N2CCN2CCOCC2)c(=O)n(-c2ccccc2)n1C (stereo unspecified),8%,-16%,-4,7%,0%,1%
CC(C)N(Cc1nccn1C)C(=O)c1ccc2oc(CCCc3ccccc3)nc2c1,9%,23µM*,0,18µM*,-7%,-7%
Cc1ccc2c(=O)n3c(nc2c1)C(Cc1ccccc1)NC(=O)c1ccc(Cl)cc1-3 (stereo unspecified),-17%,.,.,.,.,.
N#Cc1ccccc1NC(=O)CSc1nnc(N)s1,.,-13%,.,1%,.,.
Cc1cc(-c2ccc(N3CCOCC3)cc2)nc2ccccc12,?,23µM*,-13,21µM*,4%,6%
COc1ccc(C(=O)/C=C/C(=O)N(CC(=O)NC2CCCCC2)Cc2ccccc2OC)c(O)c1,?,2.1µM*,-100*,1.6µM*,?,?
CCCCCCSc1cc(C)nc2ncnn12,-4%,12µM*,42,16µM*,0%,2%

# Source: PubChem
